Measured values taken from PubChem BioAssay (NCATS).

Assay: High-throughput drug toxicity screening in the BPDCN cell line Gen2.2 (AID 1224824)
Conditions: Gen2.2 BPDCN cells; at 45.8 µM (top of the series) unless noted
Excerpt: Blastic plasmacytoid dendritic cell neoplasm (BPDCN) is a rare, aggressive and largely incurable hematologic malignancy originating from plasmacytoid dendritic cells (pDCs). Although an initial response to chemotherapy is common, BPDCN prognosis is extremely poor and most patients relapse with drug-resistant disease leading to a median overall survival of ~1 year after diagnosis. To explore novel potential therapeutic strategies in BPDCN, we performed a high-throughput drug toxicity screening in BPDCN cell liens, using of a library of 1,912 small molecules, enriched for compounds that are either approved or in early stages of development for cancer therapy.
A total of 500 exponentially growing Gen2.2 cells were seeded per well in 5 uL of media (RPMI + Glutamine, without phenol red plus10% FBS and 1X Pen/Strep) into 1536-well solid white high base tissue culture treated Greiner One Bio Plates (789173-F), using a multidrop combi dispenser and a small sterile cassette. Compounds and controls totaling 23nL per well (negative control DMSO and positive control 9.2 uM Bortezomib-final) were immediately added to the plates using a 1536 head pin tool from Kalypsys. The plates were then covered with stainless steel gasket lids from Kalypsys and incubated for 48 hours at 37C under 95% relative humidity with 5% CO2. After 48 hours, the plates were removed and allowed to reach room temperature before 3 uL of Cell Titer Glo reagent (Promega) were added using an Aurora Flying Reagent Dispenser Bioraptor. The plates were then spun at 1000 rpms to remove bubbles and incubated for 15 minutes at room temperature before reading on a ViewLux using a luminescent filter with a 10 second exposure. The relative luciferase units were used to calculated percent activity using DMSO as 100% and Bortezomib as 0%.

| SMILES | cell viability, % of control (lower = more cytotoxic) |
| --- | --- |
| S=P(N1CC1)(N1CC1)N1CC1 | 92% |
| CCCCOc1ccc(CC(=O)NO)cc1 | 37% |
| COc1cnc(NS(=O)(=O)c2ccc(N)cc2)nc1 | 32.7% |
| O=NN(CCCl)C(=O)NC1CCCCC1 | 110% |
| NS(=O)(=O)c1cc2c(cc1Cl)NC(C(Cl)Cl)NS2(=O)=O (stereo not given) | 43.4% |
| CC(C)C1CCC(C(=O)N[C@H](Cc2ccccc2)C(=O)O)CC1 (stereo not given in full) | 139% |
| CCn1cc(C(=O)O)c(=O)c2cc(F)c(N3CCNCC3)nc21 | 194% |
| CNNCc1ccc(C(=O)NC(C)C)cc1 | 284% |
| CS(=O)(=O)c1ccc([C@@H](O)[C@@H](CO)NC(=O)C(Cl)Cl)cc1 | 94.5% |
| CC(=O)Oc1ccccc1C(=O)Nc1ncc([N+](=O)[O-])s1 | 73% [at 92.2 µM] |
| CC(C)OC(=O)C(C(=O)OC(C)C)=C1SC=CS1 | 159% |
| CCC(C)(C)c1ccc(CC(C)CN2C[C@@H](C)O[C@@H](C)C2)cc1 (stereo not given in full) | 129% |
| Cc1ccc(S(=O)(=O)N[C@@H](Cc2ccccc2)C(=O)CCl)cc1 | 4.27% |
| CNC(=O)c1cc(Oc2ccc(NC(=O)Nc3ccc(Cl)c(C(F)(F)F)c3)cc2)ccn1 | 2.89% |
| OCc1ccc(-c2nn(Cc3ccccc3)c3ccccc23)o1 | 199% |
| CCc1cc(C(N)=S)ccn1 | 139% |
| CCCOc1ccc(C(=O)OCCN(CC)CC)cc1N | 177% |
| N=C(N)c1ccc(OCCCCCOc2ccc(C(=N)N)cc2)cc1 | 272% |
| CC(C)NCC(O)c1ccc(NS(C)(=O)=O)cc1 (stereo not given) | 203% |
| O=P(O)(O)C(O)(Cc1cccnc1)P(=O)(O)O | 147% |

| SMILES | cell viability, % of control (lower = more cytotoxic) |
| --- | --- |
| NC(=O)c1ccc2[nH]ccc2c1 | 140% |
| CCN(C)C(=O)Oc1cccc([C@H](C)N(C)C)c1 | 97.8% |
| COC(c1ccccc1)(c1ccccc1)[C@H](Oc1nc(C)cc(C)n1)C(=O)O | 195% |
| CCOc1cc(N)c(Cl)cc1C(=O)NCC1CN(Cc2ccc(F)cc2)CCO1 (stereo not given) | 376% |
| Cn1nnc2c(C(N)=O)ncn2c1=O | 79.7% |
| CCCCc1oc2ccc(NS(C)(=O)=O)cc2c1C(=O)c1ccc(OCCCN(CCCC)CCCC)cc1 | 5.11% |
| COc1cccc(N(C)C(=S)Oc2ccc3c(c2)CCCC3)n1 | 245% |
| Cc1nnc(NS(=O)(=O)c2ccc(N)cc2)s1 | 114% |
| COc1ccc2cc3[n+](cc2c1OC)CCc1cc2c(cc1-3)OCO2 | 19.2% |
| Nc1[nH]c(=O)ncc1F | 87.4% |
| O=S(=O)(O)CCS | 25.9% |
| CNS(=O)(=O)Cc1ccc2[nH]cc(CCN(C)C)c2c1 | 219% |
| CC1(C)[C@H](C(=O)O)N2C(=O)C[C@H]2S1(=O)=O | 240% |
| C[C@@H](CN1CC(=O)NC(=O)C1)N1CC(=O)NC(=O)C1 | 147% |
| O=S(=O)(c1cccc2cnccc12)N1CCCNCC1 | 21.4% |
| COc1nc(N)nc2c1ncn2[C@@H]1O[C@H](CO)[C@@H](O)[C@@H]1O | 82.2% |
| NC1(c2ccc(-c3nc4ccn5c(=O)[nH]nc5c4cc3-c3ccccc3)cc2)CCC1 | 7.66% |
| CC(C)Cn1cnc2c(N)nc3ccccc3c21 | 11.8% |
| COc1cc2nc(N3CCCN(C)CC3)nc(NC3CCN(Cc4ccccc4)CC3)c2cc1OC | 9.38% |
| NCCCC(O)(P(=O)(O)O)P(=O)(O)O | 169% |
